From PubChem BioAssay (NCATS) come the findings set out here.

Molecules are shown by their SMILES. Where “and” joins values, the source holds several entries; their conditions need not be identical. Equal entries are not always repeated. A number with no mark means an inactive call. Results filed as inconclusive are left out. Calls of active or inactive are those of the source. Unless noted, calls come from the whole dose curve; as a rule, active = well fitted curve in the direction sought with a large enough effect; inconclusive = small, poorly fitted or top-dose-only effect, or another doubt; inactive = no such curve, though single readings can be large; an effect the other way counts as inactive or inconclusive. Where a SMILES comes first, the peptide text is derived from it.

A short description of assay [1]: Cell Viability - BJ (AID 421; calls by dose curve;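 note: potency is the fitted concentration of half-maximal effect; cells exposed to compound for 40 hours at 37 °C before readout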). As to conditions: BJ fibroblast viability, qHTS. Put shortly:
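Cytotoxicity in human BJ foreskin fibroblasts is scored as loss of cellular ATP after a 40-hour exposure, measured by luciferase luminescence. Controls are DMSO and 100 uM tamoxifen.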
In general terms: In qHTS, concentration-response curves come from the screen itself.

A short description of assay [2]: Cell Viability - MRC5 (AID 434; calls by dose curve;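 note: potency is the fitted concentration of half-maximal effect; potency reflects cytotoxicity seen as loss of intracellular ATP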). The note with it: MRC5 lung fibroblast viability, qHTS. Put shortly: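 MRC5 normal human lung fibroblasts, 1500 cells/well, exposed to compound for 40 hr at 37 C. Cellular ATP was read by CellTiter-Glo luminescence; data normalized to DMSO and 100 uM tamoxifen, with AC50 from Hill fits.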
For assay [3], the target named is Mitogen-activated protein kinase 10 (Mus musculus) (UniProt Q61831). Briefly: JNK3 AlphaScreen Assay (AID 530; active = well fitted curve in either direction with a large enough effect, not every such curve was filed as active;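 note: kinase came from lysate of stimulated human HepG2 cells; signal reports phosphorylation of biotinylated GST-cJun 1-79 at Ser73 with 10 µM ATP; % is set by controls: 0 for no effect and ±100 for the full control effect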). The note with it: JNK3 lysate, c-Jun phosphorylation; series mostly up to 57.1 µM. The essentials:
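Pre-activated (IL-1β/TNFα) JNK3 in HepG2 lysates phosphorylates biotin-GST-cJun(1-79), 10 uM ATP; anti-phospho-cJun(Ser73) AlphaScreen read at room temperature, pH 7.6 Tris buffer. Compounds pre-incubated 15 min as titrations.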
(Bead proximity is the source of the signal in Alpha formats.)

A short description of assay [4]: Cell Viability - N2a (AID 540). Note: potency is the fitted concentration of half-maximal effect; nearly all actives have a fitted effect of over 45% in size. As to conditions: N2a mouse neuroblastoma cell viability; activity change, negative = cytotoxicity: at 92.2 µM (top of the series). The essentials:
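Luminescent ATP signal (CellTiter-Glo, 20 min at room temperature) served as the viability read-out after N2a cells were treated with compounds for 40 hours at 37 °C. Concentration-response data were fitted to the Hill equation for AC50.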

Assay [5] can be described thus: Cell Viability - NIH 3T3 (AID 541).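 For activity change, negative = cytotoxicity: plate controls were DMSO alone for no effect and tamoxifen positive control for full effect.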 Note: nearly all actives have a fitted effect of over 25% in size. Note: potency is the fitted concentration of half-maximal effect. The note with it: NIH 3T3 cell viability, qHTS; activity change, negative = cytotoxicity: at 92.2 µM (top of the series). Put shortly:
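Luminescent ATP signal (CellTiter-Glo) served as the viability read-out after NIH 3T3 cells were exposed to compounds over a concentration range for 40 hr at 37 °C. Hill-equation modelling of concentration-response data gave AC50.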

The nature of assay [6]: Cell Viability - Renal Proximal Tubule (AID 545). Note: nearly all actives have a fitted effect of over 40% in size. Note: potency is the fitted concentration of half-maximal effect. As to conditions: renal proximal tubule cells viability; activity change, negative = cytotoxicity: at 91.7 µM (top of the series) unless noted. The essentials: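 In this qHTS format, normal rat kidney-derived proximal tubule cells in complete culture medium receive compound titrations, then sit 40 hours at 37 °C before luciferase-based ATP quantitation; potency is reported as AC50 from concentration-response curves.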

The nature of assay [7]: Cell Viability - Mesenchymal (AID 546).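 Note: cells exposed to compound for 40 hours before reading.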 Note: potency is the fitted concentration of half-maximal effect. The note with it: mesenchymal cells viability, qHTS; activity change, negative = cytotoxicity: at 91.7 µM (top of the series). The essentials: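 Human kidney mesenchymal cells from normal renal glomeruli, 1000 cells/well, rested 5 hr at 37 °C, then treated 40 hr at 37 °C in complete medium. Cellular ATP read by CellTiter-Glo luminescence; AC50 from Hill-equation fits.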

A short description of assay [8]: Cellular Toxicity (caspase-3) HUV-EC-C (AID 656). The note with it: HUV-EC-C cells, caspase-3 activation (apoptosis), vehicle = 0, 100 µM tamoxifen = 100%; series mostly up to 92.2 µM. Put shortly: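 Concentration-dependent caspase 3/7 induction was assessed in HUV-EC-C cells exposed for 16 hours. Data scaled between DMSO and tamoxifen (100 uM) controls.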
Assay [9] in a line: Cellular Toxicity (caspase-3) MRC-5 (AID 659). As to conditions: MRC-5 cells, luminescence, normalized: DMSO 0%, 10 µM staurosporine 100%; series mostly up to 91.7 µM. The essentials: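 MRC-5 human normal lung fibroblasts, 1500 cells/well, treated 16 h at 37 °C in complete medium. Caspase 3/7 measured by Caspase-Glo luminescence after 1 h at room temperature. Normalized to DMSO and 10 uM staurosporine; AC50 from Hill fit.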

The nature of assay [10]: Cellular Toxicity (caspase-3) N2a (AID 665).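 Note: compound exposure lasted 16 h at 37 °C before readout.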 As to conditions: N2a cells, luminescence, normalized: DMSO 0%, 10 µM staurosporine 100%; series mostly up to 92.2 µM. The essentials:
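N2a cells, 1500/well, 5 h settle at 37 °C; cpd 16 h, 37 °C; Caspase-Glo 3/7, 1 h RT; luminescence. Norm: DMSO = 0, 10 uM staurosporine = 100%. AC50, Hill fit.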

The nature of assay [11]: Cellular Toxicity (caspase-3) Renal Proximal Tubule (AID 667).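 Note: cells exposed to compound for 16 hours at 37 °C before detection.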 As to conditions: renal proximal tubule cells; at 91.7 µM (top of the series) unless noted. The essentials:
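Caspase-Glo 3/7 read-out, rat primary kidney proximal tubule cells. Compound exposure 16 h, 37 °C; detection after 1 h at RT. Activity scaled to DMSO and 10 uM staurosporine.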

The nature of assay [12]: MultiTox-Fluor Cytotoxicity Assay - LYMP1-003 - Live Cells (AID 962).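 Note: cells exposed to compound for 16 hours at 37 °C.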 Note: potency is the fitted concentration of half-maximal effect. The note with it: LYMP1-003 lymphoblastoid cells, MultiTox-Fluor live-cell protease fluorescence; series mostly up to 92.2 µM. Put shortly: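 qHTS, 1536-well; 2500 cells/well LYMP1-003; 5 hr 37 C settle; cpd 16 hr 37 C; MultiTox-Fluor reagent 60 min RT; live-cell protease fluor. 405/510; Hill-fit AC50; tetraoctylammonium bromide pos. ctrl.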

The nature of assay [13]: Cell Viability - LYMP2-008 (AID 980).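 For activity change, negative = cytotoxicity: cells exposed to compound for 24 h at 37 °C; % is set by controls: 0 for no effect and ±100 for the full control effect.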 Note: nearly all actives have a fitted effect of over 60% in size. Note: potency is the fitted concentration of half-maximal effect. As to conditions: LYMP2-008 lymphoblastoid cell viability, qHTS; series mostly up to 92.2 µM. Put shortly: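 qHTS, human lymphoblastoid line, 2500 cells/well; 5 hr preincubation, 24 hr compound, 37 C. CellTiter-Glo ATP luminescence. AC50 via Hill equation. Tetraoctylammonium bromide positive control.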
Assay [14] addresses Tumor necrosis factor (Homo sapiens) (UniProt P01375). Nature of the assay: qHTS assay to identify small molecules that stimulate Tumor Necrosis Factor-alpha (TNF-alpha) secretion (AID 651757; active = well fitted curve in the direction sought with a large enough effect in the signal ratio; the % refers to the signal ratio; note: 0% is about no effect). The note with it: Human cells, HTRF 665/615 ratio; series mostly up to 92.2 µM. Put shortly: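 Read-out is HTRF, a TR-FRET sandwich of cryptate- and XL665-labeled anti-TNF-alpha antibodies detecting cytokine secreted by THP-1 cells. Cells had been incubated with test compounds at 37 C for 17 hrs beforehand.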

Assay [15] in a line: qHTS assay for environmental chemicals that activate the Aryl hydrocarbon Receptor (AhR) signaling pathway (AID 651777). Note: % of control where 0% means no effect; nearly all actives have a fitted effect of over 15% in size. As to conditions: 1A2-DRE human hepatoma cells, luciferase, 24 h; activation: hits give high values. The essentials:
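Reporter gene assay: hepatoma cells with DRE/CYP1A2-luciferase, 24 hr compound incubation at 37 C, 5% CO2, luminescence after One-Glo (30 min, RT).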

Assay [16] concerns the target Glucocorticoid receptor (Homo sapiens) (UniProt P04150). Nature of the assay: GR-GFP Redistribution (AID 450;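 active = compounds whose dose series gives a full or clear partial fitted curve of increased nuclear translocation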; note: potency is the fitted concentration of half-maximal effect). As to conditions: U2OS GR-GFP nuclear translocation, laser cytometry, 2 h.
Assay [17] can be described thus: Cellular Toxicity (caspase-3) HepG2 (AID 654).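 Note: cells exposed to compound for 16 hours before reading.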 The note with it: HepG2 caspase-3 activation, luminescence, 0% = DMSO only, 100% = tamoxifen; series mostly up to 92.2 µM. Put shortly: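 Cells plated 5 hr at 37 °C, compound added, incubated 16 hr at 37 °C. Caspase-Glo 3/7 reagent followed, 20 min at room temperature, then luminescence read. Activation scored as signal increase; AC50 from Hill fit.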

Assay [18] in a line: Validation screen for inhibitors of Lassa infection (AID 463096; calls by dose curve; note: % is set by controls: 0 for no effect and ±100 for the full control effect). As to conditions: Lassa virus infection, cell-based; series mostly up to 46.1 µM.

Sequence of Glucocorticoid receptor (Homo sapiens) (P04150 whole entry, looked up): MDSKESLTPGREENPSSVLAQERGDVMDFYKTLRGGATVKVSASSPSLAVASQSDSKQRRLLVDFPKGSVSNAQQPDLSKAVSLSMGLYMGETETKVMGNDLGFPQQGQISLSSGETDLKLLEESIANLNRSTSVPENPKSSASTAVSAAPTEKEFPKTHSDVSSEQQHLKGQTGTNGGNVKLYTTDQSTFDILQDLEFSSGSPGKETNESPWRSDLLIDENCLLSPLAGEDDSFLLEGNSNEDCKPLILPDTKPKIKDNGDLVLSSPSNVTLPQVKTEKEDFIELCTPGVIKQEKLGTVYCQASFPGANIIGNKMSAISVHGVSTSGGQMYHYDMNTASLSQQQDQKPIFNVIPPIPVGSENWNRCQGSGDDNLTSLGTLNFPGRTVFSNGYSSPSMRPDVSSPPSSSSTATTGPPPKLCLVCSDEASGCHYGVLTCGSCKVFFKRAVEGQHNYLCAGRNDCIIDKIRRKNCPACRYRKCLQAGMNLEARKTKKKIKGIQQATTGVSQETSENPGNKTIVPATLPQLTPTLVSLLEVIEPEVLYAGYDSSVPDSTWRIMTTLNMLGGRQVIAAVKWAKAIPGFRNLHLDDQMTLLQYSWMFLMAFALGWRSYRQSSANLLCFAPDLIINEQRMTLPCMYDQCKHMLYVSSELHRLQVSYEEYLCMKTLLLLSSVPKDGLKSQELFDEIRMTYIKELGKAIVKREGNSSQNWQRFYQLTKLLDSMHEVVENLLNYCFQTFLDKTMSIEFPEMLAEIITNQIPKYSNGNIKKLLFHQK
Sequence of Tumor necrosis factor (Homo sapiens) (P01375 whole entry, looked up): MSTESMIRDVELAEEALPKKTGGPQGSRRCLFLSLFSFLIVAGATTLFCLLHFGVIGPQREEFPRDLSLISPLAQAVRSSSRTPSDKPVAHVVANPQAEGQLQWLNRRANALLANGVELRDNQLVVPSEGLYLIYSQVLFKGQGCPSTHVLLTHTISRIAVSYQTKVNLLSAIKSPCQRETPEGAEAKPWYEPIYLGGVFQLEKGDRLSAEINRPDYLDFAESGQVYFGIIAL

For `O=C1C2(Cl)C3(Cl)C4(Cl)C(Cl)(Cl)C5(Cl)C3(Cl)C1(Cl)C5(Cl)C24Cl` (stereo not given), the Potency in [1] is 26.8 µM (active) and 61.3 µM (active); in [2], 39.7 µM (active) and 48.6 µM (active); in assay [4], 31.6 µM (active) and 39.8 µM (active); in assay [6], 31.6 µM (active); in assay [7] it was 31.6 µM (active); in assay [12], 39.8 µM (active) and 50.1 µM (active). The Potency in assay [13] is 50.1 µM (active). Besides, the call in assay [3], in assay [8], in assay [9] and in assay [10] was inactive. The activity change, negative = cytotoxicity is -136% (active) and -122% (active) in [5]; -88.2% (active) in assay [6]; -92.3% (active) in [7]. Besides, the caspase-3 activation in assay [11] is -3.9%. The Potency entry in [14] is “inactive”. Moreover, the activation in assay [15] is 0.0088% and 4.7%.

As to `CC(C)[C@@]1(NC(=O)[C@@H]2C=C3c4cccc5[nH]cc(c45)C[C@H]3N(C)C2)O[C@@]2(O)[C@@H]3CCCN3C(=O)[C@H](Cc3ccccc3)N2C1=O`, the Potency in assay [16] was above 20.6 µM.

Consider `OC(Cc1ccccc1)(c1ccccc1)C1CN2CCC1CC2` (stereo not given), for which the Potency in assay [16] is above 20.6 µM.

Take `C[C@@H]1CC[C@@]2(OC1)O[C@H]1[C@@H](O)[C@H]3[C@@H]4CC[C@H]5C[C@@H](O[C@@H]6O[C@H](CO)[C@H](O[C@@H]7O[C@H](CO)[C@@H](O)[C@H](O[C@@H]8OC[C@@H](O)[C@H](O)[C@H]8O)[C@H]7O[C@@H]7O[C@H](CO)[C@@H](O)[C@H](O[C@@H]8O[C@H](CO)[C@@H](O)[C@H](O)[C@H]8O)[C@H]7O)[C@H](O)[C@H]6O)[C@H](O)C[C@]5(C)[C@H]4CC[C@]3(C)[C@H]1[C@@H]2C`: the Potency was 19.9 µM (active) in assay [1]; 24.4 µM (active) in [2]; 31.6 µM (active) in assay [4]; 31.6 µM (active) in assay [5]; 7.94 µM (active) in assay [6]; 31.6 µM (active) in assay [7]. Further, the Potency in assay [12] was 10 µM (active); in assay [13], 20 µM (active). Also, the outcome in [3], in assay [17], in assay [8], in assay [9] and in assay [10] was inactive. In assay [11], the caspase-3 activation was -2.38%. The Potency entry in assay [14] is “inactive”. Besides, the activation in [15] is -9.71%.

For the molecule `COP(=O)(OC)O/C(=C\Cl)c1cc(Cl)c(Cl)cc1Cl`, the Potency in assay [1] and in [2] was above 92 µM each time. The outcome in assay [3], in [17], in [8], in [9] and in [10] was inactive. Besides, the Potency result in assay [6], in assay [7], in assay [12], in assay [13] and in [14] was “inactive” throughout. The caspase-3 activation in assay [11] is 2.58% [at 91.7 µM, primary cells freshly taken from rat, solvent-only wells 0%, staurosporine 100%]. The activation in assay [15] is 0.406%.

In the case of `CC(C)C[C@H](NC(=O)[C@@H]1CCCN1C(=O)[C@@H](N)Cc1ccc(O)cc1)C(=O)NCC(N)=O` (H-YPLG-NH2), the Potency in assay [16] was above 20.6 µM.

On to `O=[N+]([O-])c1ccc(CSc2ncnc3c2ncn3[C@@H]2O[C@H](CO)[C@H](O)[C@H]2O)cc1`, for which the Potency entry in [18] is “inactive”.

As for `CNC(=O)[C@H]1O[C@@H](n2cnc3c(N)ncnc32)[C@H](O)[C@H]1O`, in assay [18], the Potency entry is “inactive”.

With `Nc1nc(Cl)nc2c1ncn2[C@@H]1O[C@H](COP(=O)(O)OP(=O)(O)OP(=O)(O)O)[C@H](O)[C@H]1O`, in assay [18], the Potency result is “inactive”.

In the case of `O=C(O)CC[C@H](NC(=O)c1ccccc1C(=O)O)C(=O)O`, the Potency entry in assay [18] was “inactive”.

As for `CC[C@H](C)C(=O)O[C@H]1CCC=C2C=C[C@H](C)[C@H](CC[C@@H]3C[C@H](O)CC(=O)O3)C21` (stereo not given in full), the Potency result in [18] is “inactive”.

As to `CN=C(N)NCCCC(N)C(=O)O` (stereo not given), the Potency entry in assay [18] was “inactive”.

As to `Oc1cc2c(cc1O)[C@H]1c3ccccc3CN[C@H]1CC2`, the Potency in assay [16] was above 46 µM.

`CCCCCCCCCCCCC/C=C/[C@@H](O)[C@@H](N)CO`: in [18], the Potency entry is “inactive”.

Regarding `CC(=O)[C@@]1(O)CC[C@H]2C3CCC4=CC(=O)CC[C@]4(C)C3CC[C@@]21C` (stereo not given in full), the Potency entry in [18] is “inactive”.

As to `Nc1ccn([C@@H]2O[C@H](CO)[C@@H](O)[C@@H]2O)c(=O)n1`, the Potency result in assay [18] is “inactive”.

Turning to `COc1cc2c(cc1O)CCN[C@H]2C`, in assay [16], the Potency is above 46 µM. Besides, the outcome in [3] was inactive.

For the molecule `COc1c2c(nc3ccccc13)OC(C(C)(O)CO)C2` (stereo not given), in [18], the Potency result was “inactive”.

For the molecule `C/C=C1\C(=O)CC2C3CCC4=CC(=O)CC[C@]4(C)C3CC[C@]12C` (stereo not given in full), the Potency entry in [18] was “inactive”.

With `CN1CCc2cc(Cl)c(O)cc2C(c2ccccc2)C1` (stereo not given), the Potency result in [18] was “inactive”.
